Assay results reported in a collection of fitness landscapes (doi:10.1016/j.celrep.2020.107928).
The full ranking holds about 81,000 sequences; the median of “one-hybrid fitness for binding parS DNA” is about -0.17, and the highest 2% start at about 0.51. What follows is part of a selection rich in the highest values, with near analogues and random picks from the rest.

B1: Caulobacter ParB omega fusion; a variant is named by its letters at X, in order, B8GW30 (parent)
chain: MESVVVGEPGMSEGRRGLGRGLSALLGEVDAAPAQAPGEQLGGSREAPIEILQRNPDQPRRTFREEDLEDLSNSIREKGVLQPILVRPSPDTAGEYQIVAGERAWRAAQRAGLKTVPIMVRELDDLAVLEIGIIENVQRADLNVLEEALSYKVLMEKFERTQENIAQTIGKSXSHVANXMRLLXLPDEVQSYLVSGELTAXHARAIAAAADPVALAKQIIEGGLSVRETEALARKAPNLSAGKSKGGRPPRVKDTDTQALESDLSSVLGLDVSIDHRGSTGTLTITYATLEQLDDLCNRLTRGI

Variants of: B1
Test: one-hybrid fitness for binding parS DNA (scaled: cognate 1, non-cognate 0); higher = stronger binding
Details: with parS DNA site
Outline: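 Selection: bacterial one-hybrid in E. coli USO, HIS3 reporter with the site 19 bp from the promoter, 48 hours at 37°C on M9-minus-histidine plus 0.1 mM IPTG and 5 mM 3-AT. Libraries were Caulobacter ParB with four randomised specificity codons, sequenced on Illumina before and after selection. Fitness is the rescaled log change in variant-to-wild-type read ratio, anchored to the cognate and non-cognate sites.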

one-hybrid fitness for binding parS DNA, 0.593:
RRHT

one-hybrid fitness for binding parS DNA, 0.531:
RFGA

one-hybrid fitness for binding parS DNA, 0.41:
RVVN

one-hybrid fitness for binding parS DNA, 0.537:
RMIA

one-hybrid fitness for binding parS DNA, 0.771:
RKFT

one-hybrid fitness for binding parS DNA, 0.246:
RAEM

one-hybrid fitness for binding parS DNA, 0.245:
RLQW

one-hybrid fitness for binding parS DNA, 0.552:
RARY

one-hybrid fitness for binding parS DNA, 0.587:
RRCT
RLSA

one-hybrid fitness for binding parS DNA, 0.436:
RMAY

one-hybrid fitness for binding parS DNA, 0.493:
RCQY

one-hybrid fitness for binding parS DNA, 0.67:
RKHA

one-hybrid fitness for binding parS DNA, 0.354:
RFDN

one-hybrid fitness for binding parS DNA, 0.386:
RWGA

one-hybrid fitness for binding parS DNA, 0.429:
RWSA

one-hybrid fitness for binding parS DNA, 0.579:
RKYA

one-hybrid fitness for binding parS DNA, 0.866:
RCEC

one-hybrid fitness for binding parS DNA, 0.623:
RRLT

one-hybrid fitness for binding parS DNA, 0.717:
RKSA

one-hybrid fitness for binding parS DNA, 0.376:
RLPA

one-hybrid fitness for binding parS DNA, 0.496:
RNGA

one-hybrid fitness for binding parS DNA, 0.739:
RSEC

one-hybrid fitness for binding parS DNA, 0.515:
RHSA

one-hybrid fitness for binding parS DNA, 0.756:
RVKA

one-hybrid fitness for binding parS DNA, 0.547:
RKLA

one-hybrid fitness for binding parS DNA, 0.851:
RHEC

one-hybrid fitness for binding parS DNA, 0.731:
RREC

one-hybrid fitness for binding parS DNA, 0.482:
RCNY

one-hybrid fitness for binding parS DNA, 0.646:
RRNS

one-hybrid fitness for binding parS DNA, 0.296:
RIYW

one-hybrid fitness for binding parS DNA, 0.811:
RRNN

one-hybrid fitness for binding parS DNA, 0.913:
RMAT

one-hybrid fitness for binding parS DNA, 0.28:
RRYY

one-hybrid fitness for binding parS DNA, 0.575:
RCSA

one-hybrid fitness for binding parS DNA, 0.648:
RRDT

one-hybrid fitness for binding parS DNA, 0.712:
RKQA

one-hybrid fitness for binding parS DNA, 0.818:
RKAT

one-hybrid fitness for binding parS DNA, 0.882:
RMFT

one-hybrid fitness for binding parS DNA, 0.743:
RRDS

one-hybrid fitness for binding parS DNA, 0.414:
RTEY

one-hybrid fitness for binding parS DNA, 0.774:
RKRA

one-hybrid fitness for binding parS DNA, 0.223:
RHEQ
RKPA

one-hybrid fitness for binding parS DNA, 0.566:
RRGT

one-hybrid fitness for binding parS DNA, 0.573:
RMGA

one-hybrid fitness for binding parS DNA, 0.451:
RKIA

one-hybrid fitness for binding parS DNA, 0.807:
RAEC

one-hybrid fitness for binding parS DNA, 0.542:
RTIA

one-hybrid fitness for binding parS DNA, 0.546:
RHGA
RMQY

one-hybrid fitness for binding parS DNA, 0.333:
RSEN

one-hybrid fitness for binding parS DNA, 0.591:
RTSA

one-hybrid fitness for binding parS DNA, 0.617:
RLGA

one-hybrid fitness for binding parS DNA, 0.274:
RRFY

one-hybrid fitness for binding parS DNA, 0.391:
RRGM

one-hybrid fitness for binding parS DNA, 0.338:
RIEY

one-hybrid fitness for binding parS DNA, ≤ 0.2:
DCRY
LYRG
QLEI
RRND
RRDD
RRNP
RRDP
MPNM
LHPH
GDDG
QSME
ACRS
SHIK
VLLG
RFND
RFDP
RFNH
WGKS
RQTE
NRHC
RRSQ
RRRK
RRDK
RRYQ
RRRR
RRYF
RRSK
RRDF
SYQG
LIRC
MILL
PRDA
YSLD
WHRF
RRGK
RRCQ
RRCK
RRLQ
RRWM
RRLM
RRWR
SPPK
RSIQ
YRAT
EFSC
DTGT
LRWE
AHLK
MITC
RRPK
LTLY
RRQK
RRNK
DRHT
RRHR
RRNR
RRQF
HISY
PLCG
KSHC
TRTL
QHPL
TQMA
LYGV
STLG
RMAQ
VYHP
HINR
PLDY
PNDH
RVKH
RVVD
RVKP
EWSG
QKNH
APDA
PFGA
DTGA
ETGA
DFGA
RPGA
DMGA
NTKT
QYPA
WNKI
NLGA
DAGA
REGA
DLGA
VGER
ETLC
ETVR
LAFP
GGRS
KQSE
PDSM
LRGD
RMEH
RLEI
RKEI
RLER
RPEC
RDEC
RKEQ
LRQY
VQGR
HFMV
TEEC
FLDS
HFDS
QTWK
CLLK
TGRC
RHEF
RIER
RREH
RREP
RAER
GGWR
ITFG
ITHW
KYTR
QQLK
YTGV
RFEI
RTEK
RSED
NFEC
YRPK
DVSL
PMLT
QLTV
SPHY
KVAV
NKDH
AYAS
MADT
LSCT
DTSA
DASA
NTSA
RDSA
NASA
RPSA
CEWG
PPVE
RGTE
VPLK
LSLN
KMRA
APLY
YCRA
PHDR
INAG
NMSA
DHSA
SFSA
DLSA
RESA
CFSA
QQWL
HSTQ
QIPS
NIHV
LAFG
NNTV
SRTI
LHLI
FTFT
RKAK
RKFD
RKAR
TVYC
QLDE
GTYL
NKHA
AYMW
WTLN
CKRT
VEKG
ALQI
MAKW
GFDC
WTHF
NKRA
QRWL
LNLV
PQAL
PVGY
PLAI
DVKA
NVVA
SVKA
DVVA
ALNW
ACFK
PSMV
RPIA
VHRF
NYLC
ALEW
NIYW
RPQY
AECV

one-hybrid fitness for binding parS DNA, 0.399:
RGSA

one-hybrid fitness for binding parS DNA, 0.694:
RKGA

one-hybrid fitness for binding parS DNA, 0.206:
RMFF

one-hybrid fitness for binding parS DNA, 0.791:
RIEC

one-hybrid fitness for binding parS DNA, 0.474:
RSIA

one-hybrid fitness for binding parS DNA, 0.595:
RAGA
RASA

one-hybrid fitness for binding parS DNA, 0.59:
RMSA

one-hybrid fitness for binding parS DNA, 0.583:
RSSA

one-hybrid fitness for binding parS DNA, 0.679:
RTGA

one-hybrid fitness for binding parS DNA, 0.682:
RRWT

one-hybrid fitness for binding parS DNA, 0.572:
RFSA

one-hybrid fitness for binding parS DNA, 0.501:
RAYY

one-hybrid fitness for binding parS DNA, 0.812:
RRRY

one-hybrid fitness for binding parS DNA, 0.893:
RKEC

one-hybrid fitness for binding parS DNA, 0.393:
RMPA

one-hybrid fitness for binding parS DNA, 0.597:
RRRT
RSGA

one-hybrid fitness for binding parS DNA, 0.551:
RRQT
RCIA

one-hybrid fitness for binding parS DNA, 0.727:
RFEC
RRNY

one-hybrid fitness for binding parS DNA, 0.257:
RRDN

one-hybrid fitness for binding parS DNA, 0.211:
RKFH

one-hybrid fitness for binding parS DNA, 0.592:
RLIA

one-hybrid fitness for binding parS DNA, 0.954:
RFDS

one-hybrid fitness for binding parS DNA, 0.289:
RRDY

one-hybrid fitness for binding parS DNA, 0.874:
RTEC

one-hybrid fitness for binding parS DNA, 0.369:
RMFM
RMEN

one-hybrid fitness for binding parS DNA, 0.389:
RADY

one-hybrid fitness for binding parS DNA, 0.604:
RRYT

one-hybrid fitness for binding parS DNA, 0.235:
RMAW

one-hybrid fitness for binding parS DNA, 0.565:
RRNT
RVVA

one-hybrid fitness for binding parS DNA, 0.256:
RRNH

one-hybrid fitness for binding parS DNA, 0.363:
RTPA

one-hybrid fitness for binding parS DNA, 0.984:
RFNS

one-hybrid fitness for binding parS DNA, 0.295:
RWIA

one-hybrid fitness for binding parS DNA, 0.54:
RRST

one-hybrid fitness for binding parS DNA, 0.878:
RMEC

one-hybrid fitness for binding parS DNA, 0.947:
RLEC

one-hybrid fitness for binding parS DNA, 1.03:
RVVS

one-hybrid fitness for binding parS DNA, 0.831:
RVKS

one-hybrid fitness for binding parS DNA, 0.653:
RCGA
